This is a sample that favours compounds with a hit; in the whole collection about 12% have one here.
G9a inh: G9a (human) methyltransferase inhibition | Q96KQ7 | G9a H3K9 monomethylation, AlphaScreen, 2 h | Potency, µM (titrated, usually from 102 µM), usual class: inhibitors | actives 8.8% (n = 350,000); also: nearly all actives have a fitted effect of over 75% in size
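Using a bead-based AlphaScreen, monomethylated H3K9 product from 2 h room-temperature reactions (G9a 20 nM, peptide 500 nM, SAM 20 uM) was detected with 0.5 ug/mL rabbit anti-H3K9me1 antibody.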
JMJD2A Tudor inh: JMJD2A Tudor domain (human) inhibition; O75164; AlphaScreen JMJD2A-Tudor / H3K4me3 peptide binding; Potency, µM (highest dose often 114 µM), most hits filed as inhibitors; actives 4.4% (n = 390,000); also: nearly all actives have a fitted effect of over 50% in size
HP1b binding inh: HP1-beta chromodomain-methylated histone interaction inhibition; AID 540317; Potency, µM (series often up to 114 µM), most hits filed as inhibitors; P83916; actives 0.56% (n = 390,000); AlphaScreen HP1-beta / biotin-H3K9me3 peptide binding; also: nearly all actives have a fitted effect of over 70% in size
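HP1-beta protein (50 nM final) preincubated 30 min at room temperature with biotinylated H3(1-18)K9me3 peptide (50 nM) in PBS pH 7.4, 0.01% Tween-20, then compound added for 30 min. AlphaScreen streptavidin donor/nickel chelate acceptor beads (10 ug/mL final), 30 min dark, luminescence read.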
BAZ2B inh: BAZ2B (human) inhibition; Q9UIF8; AlphaScreen BAZ2B-H3K14Ac peptide displacement; Potency, µM (titrated, usually from 114 µM), usual class: inhibitors; actives 4.4% (n = 360,000); also: nearly all actives have a fitted effect of over 60% in size
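In this displacement format the biotinylated H3(5-23) peptide acetylated at Lys14 serves as ligand at 50 nM, with BAZ2B at 50 nM in PBS pH 7.4 containing 0.01% Tween-20. Donor and acceptor beads are 10 ug/mL final.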
Sfp inh: blocks B. subtilis Sfp PPTase activity; Q9F4F7; Biochemical Sfp PPTase activity, qHTS; Potency, µM, most hits filed as inhibitors; actives 3.5% (n = 310,000);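 also: the enzyme is Sfp with the accession as filed and its product quenches rhodamine fluorescence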
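Sfp 15 nM + cpd, 15 min RT; start w/ rhodamine-CoA 5 uM, BHQ-2-YbbR 12.5 uM (final); 50 mM Hepes pH 7.6, 10 mM MgCl2, 0.01% NP-40, 0.01% BSA; read 525/598 nm at 0 and 30 min.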
A number is an active result; n = inactive; u = inconclusive; x = not tested or not shown; ! = not confirmed by another sample; [ ] = another dose, or the depositor's remark. Calls follow the shape of the dose curve; as a rule, active = well fitted curve in the direction sought with a large enough effect; inconclusive = small, poorly fitted or top-dose-only effect, or another doubt; inactive = no such curve, though single readings can be large; an effect the other way counts as inactive or inconclusive.

SMILES | G9a inh | JMJD2A Tudor inh | HP1b binding inh | BAZ2B inh | Sfp inh
CCOC(=O)c1ccc(N2C(=O)c3n[nH]c(-c4ccco4)c3C2c2ccc([N+](=O)[O-])cc2)cc1 (centres undefined) | u | u | n | 40µM | n
O=C(CSc1nnc(-c2ccncc2)n1-c1ccccc1)Nc1ccc(Br)cc1 | n | n | n | n | x
C=CCOc1ccccc1CNc1ccc2[nH]c(=O)[nH]c2c1 | 28.2µM | u | u | 56.2µM | n
COCCCNC(=O)C1CCN(Cc2cc3ccccc3n2Cc2cccc(C)c2)CC1 | n | n | n | u | x
CCOC(=O)c1[nH]c2ccccc2c1NC(=O)Nc1ccc(OC)cc1 | 50.1µM | n | n | n | n
CCOC(=O)c1cccc(NC(=O)C(CC(C)C)N2Cc3ccccc3C2=O)c1 (centres undefined) | n | n | n | n | x
O=C(CCS(=O)(=O)c1ccccc1)Nc1nc(-c2ccccn2)cs1 | x | 89.1µM | n | x | x
COc1cc(C(=S)N2CCOCC2)cc(OC)c1OS(=O)(=O)c1ccc(C)cc1 | 28µM | n | n | u | 56µM
CSc1ccc(CN2CCc3c([nH]c4ccccc34)C2)cc1 | x | 3.2µM | u | u | n
CC(/C=C/c1ccccc1F)=N\NC(=O)c1ccccc1 | n | n | n | n | n
CCOC(=O)C(NC(=O)N(C)C)(Nc1sc(C)c(CC)c1C#N)C(F)(F)F (centres undefined) | 8.91µM | n | n | n | 44.7µM
O=C(NCc1cc(C(F)(F)F)cc(C(F)(F)F)c1)C1CC(c2ccccc2C(F)(F)F)=NO1 (centres undefined) | n[2.33 µM] | n | n | n | x
Cc1coc2c1c(C)cc1oc(=O)c(CC(=O)N[C@@H](CC(C)C)C(=O)O)c(C)c12 | 50µM | n | n | n | n
O=C(CSc1nc2ccccc2[nH]1)NC1CCCC1 | 50µM | n | n | 79µM | n
O=C1CC(c2ccccc2)CC(O)=C1C=NC1CCCC1 (centres undefined) | n | n | n | n | n
COC(=O)c1sccc1NC(=O)c1sccc1C | n | n | n | n | n
COc1ccc(/C=N/Nc2nc(N3CCCC3)nc(N3CCCC3)n2)cc1O | 3.5µM | n | n | n | n
CCOC(=O)N1CCN(C(=O)c2cn(-c3ccc(C)c(C)c3)c(=O)c3ccccc23)CC1 | n[12.7 µM] | n | n | n | n
O=C(O)c1ccc(-c2noc(-c3ccccc3C(F)(F)F)n2)cc1 | x | n | n | x | x
COc1cc(/C=N/n2cc(-c3ccccc3)[nH]c2=S)cc(OC)c1O | 0.5µM | 1.3µM | n | n | 20µM
O=C(CSc1nnc(CNC(=O)c2ccco2)o1)Nc1ccccc1 | n | n | n | x | n
C[C@H](CO)N1C[C@H](C)[C@@H](CN(C)S(=O)(=O)c2cccs2)Oc2c(NC(=O)c3ccncc3)cccc2C1=O | x | n | n | x | x
COc1ccc(Cl)cc1C(=O)CSc1nc(N)cc(N)n1 | 50µM | u | n | n | n
O=C(Cn1ncc2c3ccccc3n(Cc3ccccc3F)c2c1=O)NC1CCCCCC1 | n | n | n | n | x
CCOC(=O)C1CCN(c2c([N+](=O)[O-])c(C(Cl)Cl)nn2-c2ccccc2)CC1 | u | u | u | u | n
SMILES | G9a inh | JMJD2A Tudor inh | HP1b binding inh | BAZ2B inh | Sfp inh
COc1ccc(O)c(C(=O)c2cnc3nc4ccccc4n3c2)c1 | 32µM | n | n | n | n
Cc1ccc(S(=O)(=O)N2CCOCC2)cc1NC(=O)CNC1CCCC1 | x | 5µM | n | n | n
COc1cccc(NC(=O)C2CC(=O)N/C(=N/NC(=O)c3ccc(C)cc3)S2)c1 (centres undefined) | n | n | n | n | n
N#CCCn1cc(C(=O)Nc2ccc(C(=O)O)cc2)c(-c2cccc(Br)c2)n1 | n[0.501 µM] | n | n | n | n
CCOc1ccc(Br)cc1/C=N/O | n | n | n | n | n
COc1ccccc1N1CCN(C(=O)C(C)CS(=O)(=O)c2ccc3c(c2)NC(=O)CS3)CC1 (centres undefined) | u | n | n | 56.2µM | n
CN(CC(CC(=O)O)c1ccccc1)S(=O)(=O)c1ccc(Br)cc1 (centres undefined) | n | n | n | n | n
CCc1c(C)c(C#N)c2nc3ccccc3n2c1Nc1c(C)n(C)n(-c2ccccc2)c1=O | n[12.7 µM] | n | n | n | n
CCN1CCN(Cc2ccc(NC(=O)c3ccc(C)c(NC(=O)c4ccno4)c3)cc2C(F)(F)F)CC1 | n | n | n | n | n
O=C(NCCCO)/C(=C\c1ccco1)NC(=O)c1ccc(Br)o1 | 28µM | n | n | n | n
CC(=O)c1cc(F)c(N2CCN(C(=O)c3ccco3)CC2)cc1C | n[12.7 µM] | n | n | n | u
CCc1cccc(C)c1NC(=S)NCCc1c(C)[nH]c2ccc(C)cc12 | 44.7µM | 44.7µM | u | 25.1µM | n
CCN(CC)c1ccc(NC(=O)c2ccc(=O)[nH]c2)cc1S(=O)(=O)Nc1ccccc1OC | 2.5µM | u | u | x | 14µM
CCCCN(CCCNC(=S)NCCCc1cnc[nH]1)c1ccc(Br)cn1 | x | 50µM | x | x | x
COc1ccc(-c2c(C(F)(F)F)[nH]n3c(=O)cc(-c4ccccc4)nc23)cc1 | n | n | n | n | n
O=C(CSCC(=O)Nc1cccc2ccccc12)Nc1cccc2ccccc12 | x | n | n | u | n
CCOc1cc(C(=S)N2CCOCC2)cc(Br)c1OS(=O)(=O)c1ccccc1 | 28µM | n | n | n | 79µM
CC(=O)Nc1ccc(S(=O)(=O)NCCC(=O)NC2CCCCCC2)cc1 | n | n | n | n | x
Cc1c(C)n(CCc2ccccc2)c2ncnc(NCCCN(C)C)c12 | n[2.33 µM] | u | u | 45µM | n
Clc1ccc(OCCN2CCOCC2)cc1 | n | n | n | n | n
CC(=O)c1ccccc1C(=O)N1CCCC(CNC(=O)c2ccccc2Cl)C1 (centres undefined) | n | 28µM | n | n | n
Cc1cc2cc(C(=O)N3CCc4c([nH]c5ccccc45)C3c3ccccn3)ccc2o1 (centres undefined) | u | 35µM | n | 40µM | n
COC(=O)C1=C(C)N(Cc2ccccc2)C(=NCc2cccc(Cl)c2)N[C@H]1c1cccc(F)c1 | x | n | n | n | 56.2µM
COc1cc(NC(=O)c2ccccc2)c(OC)cc1NC(=O)Cc1cccs1 | x | 56µM | 71µM | 32µM | n
O=C(OC(C(=O)Nc1ccc(Cl)c(C(F)(F)F)c1)c1ccccc1)C1=COCCO1 (centres undefined) | n | n | n | n | n
SMILES | G9a inh | JMJD2A Tudor inh | HP1b binding inh | BAZ2B inh | Sfp inh
COc1ccc(Cl)cc1NC(=O)CSc1ccc2nnc(CCNS(=O)(=O)c3ccccc3)n2n1 | n | n | n | n | x
CC1CN(C(=O)c2ccc(Br)c(S(=O)(=O)N3CCOCC3)c2)CC(C)O1 (centres undefined) | n[12.7 µM] | n | n | n | x
CC(C)OP(=O)(OC(C)C)C(Nc1ccccc1)c1cccnc1 (centres undefined) | n | u | n | n | n
CCC1S/C(=N/S(=O)(=O)c2ccc(N)cc2)NC1=O (centres undefined) | x | n | n | x | x
CC1(C)CCC(=NNC(N)=S)CC1 | x | 0.71µM | u | x | x
CC(=O)Oc1ccc(N2C(=O)C3C4C=CC(CO)(O4)C3C2=O)cc1 (centres undefined) | 1µM | 45µM | u | n | 16µM
CC(=O)c1cccc(NC(=O)c2cc(Cl)sc2Cl)c1 | n | n | n | n | n
COc1ccc(-n2c(COc3ccc4c(c3)OCO4)nnc2SCC(=O)O)cc1 | 50µM | n | n | n | n
O=C(Nc1ccccc1-c1ccccc1)c1cccc([N+](=O)[O-])c1 | n[12.7 µM] | n | n | n | n
Cc1c2n(c3ccccc13)CCN(C)C2 | n[2.33 µM] | 22µM | n | n | x
CCOC(=O)C1(CCc2ccccc2)CCN(C(=O)C2CCCO2)CC1 (centres undefined) | n | n | n | n | n
COc1cc(/C=C2\C=CC(=O)O2)cc(OC)c1 | n | n | n | n | n

Screens as filed in PubChem BioAssay.
